# Sampled rows, rich in hits. Any-hit rate of the full collection: about 20%.
# HCMV antiviral = inhibitors of human cytomegalovirus; HFF cells, HCMV-luciferase reporter, 72 h; stronger effect = lower value; activity change, negative = inhibition, % at 57.5 µM; AID 1259415; 410,000 compounds, 4.5% hits; in the data active means activity change below about -60%; inconclusive means no clear call, values can overlap the other calls; inactive means above about -39%; further: on the % scale 0 is the no-effect control and ±100 the full control effect
#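 After 16 h attachment at 37C, HFF cells received test compound and HCMV-luciferase (1 PFU/cell); reporter luminescence read 72 h later, data normalized against buffer-only and known inhibitor Salinomycin.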
# Shiga inhibitor = inhibitors of Shiga toxin in Vero cells; 290,000 compounds, 9.2% hits; inhibition, % at 38.7 µM; Vero cells, Shiga toxin protein synthesis inhibition reporter; in the data active means inhibition mostly above about 28%, no sharp cut-off; inactive means mostly below about 43%; further: 0% is about no effect
# Pf growth 48h = P. falciparum growth inhibition at 48 hours (one generation). AID 504832. 310,000 compounds, 5.9% hits. P. falciparum luciferase growth in erythrocytes, 48 h. Potency, µM (series often up to 28.7 µM), inactives show at the top dose activity change, negative = inhibition, actives largely listed as inhibitors; further: potency means the concentration at half of the fitted maximal effect; on the % scale 0 is the no-effect control and ±100 the full control effect
#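 Luciferase-expressing parasites in RBCs, 2% Hct / 0.1% parasitemia final; RPMI 1640 + 0.5% Albumax; 37 C, 5% CO2, one generation; luminescence read-out, lower signal = inhibition.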
# Pf growth 96h = P. falciparum growth inhibition at 96 hours. P. falciparum luciferase reporter growth, 96 h. AID 504834. Potency, µM (series often up to 28.7 µM), for inactives: top-dose activity change, negative = inhibition, most hits filed as inhibitors. 320,000 compounds, 6.9% hits; further: potency means the concentration at half of the fitted maximal effect; on the % scale 0 is the no-effect control and ±100 the full control effect
#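 96 h incubation, 37 C, 5% CO2, of luciferase-reporter P. falciparum-infected RBCs (2% hematocrit, 0.05% parasitemia final) with test compounds; endpoint luminescence.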
# Cycloheximide cs = affects cycloheximide protein synthesis inhibition readout, counter-screen; cell reporter, cycloheximide protein synthesis inhibition counterscreen; max response, %; 300,000 compounds, 12% hits; AID 2314; in the data active means max response mostly above about 13%, no sharp cut-off; inactive means mostly below about 14%; further: read at 38.3 µM for the half of the compounds with a filed dose; 0% is about no effect
# Starred values were filed as active, the others as inactive; ? = inconclusive; . = no result given; + = active, no number; [ ] = dose if it differs, or a comment. Unless noted, the call rests on the fitted dose curve; in most records, active means well fitted inhibition curve with a large enough effect; inconclusive means small, poorly fitted or top-dose-only effect, or another doubt; inactive means no such curve, though single readings can be large or run the other way.
SMILES,HCMV antiviral,Shiga inhibitor,Pf growth 48h,Pf growth 96h,Cycloheximide cs
O=S(=O)(c1ccc(NC(=S)N/N=C/c2ccc(Oc3ccccc3)cc2)cc1)N1CCOCC1,-2,13,18%,3%,6
O=C(c1ccccc1Oc1ccccc1)N1CCN(c2ccccc2F)CC1,-27,-9,.,?,0
O=C(NCc1ccc(F)cc1)c1cc(S(=O)(=O)N2CCCCC2)ccc1Cl,-102*,.,0%,36%,.
O=C(N/N=C/c1ccccn1)c1cc(-c2ccc(Cl)cc2)nc2ccccc12,9,-2,9.3µM*,9.3µM*,-2
CC1CC(=O)N(c2ccc(N(C)Cc3ccccc3)c([N+](=O)[O-])c2)C1=O (centres undefined),?,54*,35%,29%,18*
COc1ccccc1/C=C/C(=O)NCCC1=CCCCC1,-18,118*,?,?,29*
O=C(N/N=C/C(Br)=C\c1ccccc1)c1n[nH]c2c1CCC2,-79*,111*,.,-11%,64*
N#C/C(=C\c1ccc(-c2ccc(C(=O)O)cc2)o1)C(=O)Nc1ccc(F)cc1,33,21,-17%,9.3µM*,-3
CCOc1cccc(NC(=O)C2CC(=O)N(CC)C(=Nc3ccc(F)cc3)S2)c1 (centres undefined),-1,.,.,.,.
O=C(CCCN1C(=O)/C(=C/c2ccccc2)SC1=S)NCCCn1ccnc1,-98*,-5,?,9.3µM*,2
O=C(Nc1cccc(S(=O)(=O)N2CCCCC2)c1)c1cc2ccccc2o1,-3,.,?,-106%,.
CCn1c(SCC(=O)Nc2ccc3c(c2)OCCO3)nnc1-c1ccco1,-17,6,-1%,-23%,2
Cc1cc(C)c2c(=O)cc(C(=O)Nc3nc4ccc(F)cc4s3)oc2c1,10,.,.,.,.
O=C(Nc1cccc(C(F)(F)F)c1)n1cc(-c2ccccn2)c(N2CCOCC2)n1,-64*,2,?,?,0
C=CCn1c(SCC(=O)c2[nH]c(C)c(C(=O)OCC)c2C)nc2scc(-c3ccc(OC)c(OC)c3)c2c1=O,-100*,11,?,?,1
CCOc1ccc2nc(NC(=O)CSC3=NCCS3)sc2c1,-34,44,?,.,25
CCCc1ccc(OCc2ccc(C(=O)O)o2)c(OC)c1,33,134*,177%,202%,74*
CCN(CC)CCOC(c1ccccc1)c1ccc(C)cc1 (centres undefined),-20,1,?,?,-2
Clc1ccc(-c2nnc3sc(-c4ccc(Br)o4)nn23)c(Cl)c1,-17,-7,27%,-11%[5.75 µM],-1
COc1ccc2cc(C(=O)NCCCN3CCCC3=O)[nH]c2c1,88,35,25%,37%,17
Cc1cc(C)cc(N(C(C)C(=O)N2CCCC2)S(C)(=O)=O)c1 (centres undefined),56,3,-1%,72%,-2
CCOC(=O)C1CCN(CC(O)COCc2ccccc2)CC1 (centres undefined),-6,-14,-1%,77%,8
Cc1ccc(C(=O)COC(=O)c2cccs2)cc1,36,-2,363%,102%,11
CCOC(=O)C1=C(C)NC2=C(C(=O)c3ccccc32)C1c1ccc([N+](=O)[O-])o1 (centres undefined),28,17,13µM*,?,12
Cc1ccc(C(=O)OC(C)C(=O)Nc2ccc3c(c2)OCO3)c(O)c1 (centres undefined),14,.,105%,150%,.
SMILES,HCMV antiviral,Shiga inhibitor,Pf growth 48h,Pf growth 96h,Cycloheximide cs
O=C(NN=C1CCCC1)c1ccc(Cl)cc1,?,72*,-1%,15%,41*
O=C(COC(=O)c1cccs1)c1ccc2ccccc2c1,-4,98*,79%,51%,56*
CCOC(=O)COc1ccc(S(=O)(=O)NC2CC2)cc1,7,-11,-8%,?,1
CCOc1ccc(-n2cc(C(=O)Nc3cccc(Cl)c3)c3cc(OC)c(OC)cc3c2=O)cc1,2,-2,.,45%,-3
C=CCNc1nc(-c2cc3ccccc3o2)cs1,-7,36,167%,239%,40*
COCCCNC(=O)CCn1c(=O)c2ccccc2n(CC(=O)Nc2c(C)cc(C)cc2C)c1=O,16,.,.,.,.
COc1cccc(-c2cnc(C(O)c3ccc(Cl)c(Cl)c3)[nH]2)c1 (centres undefined),1,.,.,.,.
Cc1cc(/C=N\NC(=O)c2cccs2)c(C)n1-c1ccc2ncccc2c1,38,135*,54%,46%,40*
CCc1cccc(NC(=O)C2CCN(S(=O)(=O)c3cccs3)CC2)c1,-22,1,-6%,.,1
Nc1nonc1-n1nnc(C(=O)N/N=C/c2ccc(F)cc2)c1-c1cccs1,+,-7,?,?,3
CCOC(=O)COn1c(=O)c(-c2cc3ccccc3o2)[n+]([O-])c2ccccc21,169,172*,160%,146%,72*
O=C(COC(=O)c1ccc2c(c1)OCO2)Nc1ccccc1F,-5,.,82%,11%,.
CC(C)n1cc(C(=O)N2CCCC(Nc3ccc(F)c(F)c3)C2)cn1 (centres undefined),-21,14,0%,-25%,27*
COc1ccc(-n2nc([N+](=O)[O-])c(=NCc3ccco3)n2O)cc1,-6,80*,301%,31%,30*
Cc1cc(C(=O)OCC(=O)NCCCN2CCCC2=O)c2ccccc2n1,-17,-5,4%,83%,-2
CN1CCN(S(=O)(=O)c2ccc(NC(=O)c3csc4ccccc34)cc2)CC1,134,30,4.7µM*,.,-3
CCn1c(=N)n(CC(O)COc2ccc(C)cc2)c2ccccc21 (centres undefined),-16,-11,3.7µM*,13µM*,9
COc1ccccc1C1C=C(c2ccc(Cl)cc2)Nc2nc(-c3ccc(Cl)cc3)nn21 (centres undefined),-78*,.,.,.,.
CCOC(=O)c1c(CNc2ccncc2)n(C)c2cc(Br)c(O)cc12,-26,-7,0.33µM*,0%,-1
Cc1ccc(NC(=S)N2CCSC2c2cccs2)cc1 (centres undefined),?,132*,13%,13%,29*
O=C(NN=Cc1ccc2c(c1)CCN2)c1cccs1,63,.,.,.,.
Cc1ncoc1C(=O)Nc1ccccc1C(N)=O,-6,-2,25%,?,9
CC(NC(=O)CN(c1cccc(C(F)(F)F)c1)S(C)(=O)=O)c1ccccc1 (centres undefined),-12,.,?,1.2µM*,-1
COc1ccc(C(=O)N2c3ccc(C)cc3C(C)(c3ccccc3)CC2(C)C)cc1 (centres undefined),-71*,.,.,.,.
CC(=O)N(CC(=O)N(CC(=O)O)c1ccc(Cl)cc1)c1ccc(Cl)cc1,14,.,.,.,.
SMILES,HCMV antiviral,Shiga inhibitor,Pf growth 48h,Pf growth 96h,Cycloheximide cs
COc1ccccc1CCC(=O)Nc1nc2ccccc2[nH]1,?,69*,85%,.,40*
CSc1cccc(N2CC(C(=O)Nc3cccc(S(=O)(=O)N4CCCC4)c3)CC2=O)c1 (centres undefined),-35,.,-22%,?,.
COC(C(=O)NC1CCCCCCC1)c1ccccc1 (centres undefined),-7,10,-2%,3.3µM*,3
COc1cc(NC(=O)NCc2ccncc2)cc(OC)c1OC,9,-5,?,-20%,5
Cc1ncc(CN2CCN(CCc3ccccc3)C(CCO)C2)s1 (centres undefined),?,20,-6%,?,-1
O=C(CC1Sc2ccccc2NC1=O)OCc1cc(=O)oc2cc(O)ccc12 (centres undefined),54,19,-12%,4.7µM*,1
O=C(N[C@H]1CC[C@@]23CCCN2C(=O)CCC[C@H]3[C@H]1Cc1ccccc1)C1CCC1,12,.,.,.,.
